Shown is part of a subset that was picked to be rich in hits.
YjeE inh: displaces an ADP probe from E. coli YjeE (TsaE); purified YjeE enzyme, qHTS inhibition assay; P0AF67; 71,000 compounds, 0.05% hits; AID 605; Potency, µM
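Purified YjeE (10 uM) with BODIPY Texas Red-labeled ADP probe (2 uM); compounds pin-transferred, 15 min at room temperature. Binding inhibition read as decreased fluorescence polarization; ADP titration as control.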
IMPase cell inh: IMPase inhibition in cells. CHO-M1 cells, IP1 accumulation, HTRF TR-FRET ratio. inhibition (IP1 accumulation), % at 46.1 µM. 120,000 tested, under 10 active. AID 901; active means well fitted curve in the direction sought with a large enough effect in the signal ratio, not every such curve was filed as active; inconclusive means small, poorly fitted or top-dose-only effect, or a change in a side signal; inactive means no such curve, though single readings can be large or run the other way; the % refers to the signal ratio;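 further: cells stimulated with carbachol in lithium chloride buffer; higher means more IMPase inhibition seen as more IP1 and lower FRET ratio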
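Seeded CHO-M1 cells were dosed with compound at up to 46 uM, stimulated with carbachol for 30 min, then lysed in IP-One detection reagents. Higher IP1 lowers the TR-FRET signal.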
BRCT inh red: BRCT-phosphoprotein interaction inhibition (red fluorophore); P38398; Potency, µM (top dose mostly 76.9 µM), hits mostly inhibitors; AID 892; 75,000 compounds, 0.03% hits; BRCT-phosphopeptide binding, red fluorescence polarization
Target sequence (P38398 whole entry, looked up): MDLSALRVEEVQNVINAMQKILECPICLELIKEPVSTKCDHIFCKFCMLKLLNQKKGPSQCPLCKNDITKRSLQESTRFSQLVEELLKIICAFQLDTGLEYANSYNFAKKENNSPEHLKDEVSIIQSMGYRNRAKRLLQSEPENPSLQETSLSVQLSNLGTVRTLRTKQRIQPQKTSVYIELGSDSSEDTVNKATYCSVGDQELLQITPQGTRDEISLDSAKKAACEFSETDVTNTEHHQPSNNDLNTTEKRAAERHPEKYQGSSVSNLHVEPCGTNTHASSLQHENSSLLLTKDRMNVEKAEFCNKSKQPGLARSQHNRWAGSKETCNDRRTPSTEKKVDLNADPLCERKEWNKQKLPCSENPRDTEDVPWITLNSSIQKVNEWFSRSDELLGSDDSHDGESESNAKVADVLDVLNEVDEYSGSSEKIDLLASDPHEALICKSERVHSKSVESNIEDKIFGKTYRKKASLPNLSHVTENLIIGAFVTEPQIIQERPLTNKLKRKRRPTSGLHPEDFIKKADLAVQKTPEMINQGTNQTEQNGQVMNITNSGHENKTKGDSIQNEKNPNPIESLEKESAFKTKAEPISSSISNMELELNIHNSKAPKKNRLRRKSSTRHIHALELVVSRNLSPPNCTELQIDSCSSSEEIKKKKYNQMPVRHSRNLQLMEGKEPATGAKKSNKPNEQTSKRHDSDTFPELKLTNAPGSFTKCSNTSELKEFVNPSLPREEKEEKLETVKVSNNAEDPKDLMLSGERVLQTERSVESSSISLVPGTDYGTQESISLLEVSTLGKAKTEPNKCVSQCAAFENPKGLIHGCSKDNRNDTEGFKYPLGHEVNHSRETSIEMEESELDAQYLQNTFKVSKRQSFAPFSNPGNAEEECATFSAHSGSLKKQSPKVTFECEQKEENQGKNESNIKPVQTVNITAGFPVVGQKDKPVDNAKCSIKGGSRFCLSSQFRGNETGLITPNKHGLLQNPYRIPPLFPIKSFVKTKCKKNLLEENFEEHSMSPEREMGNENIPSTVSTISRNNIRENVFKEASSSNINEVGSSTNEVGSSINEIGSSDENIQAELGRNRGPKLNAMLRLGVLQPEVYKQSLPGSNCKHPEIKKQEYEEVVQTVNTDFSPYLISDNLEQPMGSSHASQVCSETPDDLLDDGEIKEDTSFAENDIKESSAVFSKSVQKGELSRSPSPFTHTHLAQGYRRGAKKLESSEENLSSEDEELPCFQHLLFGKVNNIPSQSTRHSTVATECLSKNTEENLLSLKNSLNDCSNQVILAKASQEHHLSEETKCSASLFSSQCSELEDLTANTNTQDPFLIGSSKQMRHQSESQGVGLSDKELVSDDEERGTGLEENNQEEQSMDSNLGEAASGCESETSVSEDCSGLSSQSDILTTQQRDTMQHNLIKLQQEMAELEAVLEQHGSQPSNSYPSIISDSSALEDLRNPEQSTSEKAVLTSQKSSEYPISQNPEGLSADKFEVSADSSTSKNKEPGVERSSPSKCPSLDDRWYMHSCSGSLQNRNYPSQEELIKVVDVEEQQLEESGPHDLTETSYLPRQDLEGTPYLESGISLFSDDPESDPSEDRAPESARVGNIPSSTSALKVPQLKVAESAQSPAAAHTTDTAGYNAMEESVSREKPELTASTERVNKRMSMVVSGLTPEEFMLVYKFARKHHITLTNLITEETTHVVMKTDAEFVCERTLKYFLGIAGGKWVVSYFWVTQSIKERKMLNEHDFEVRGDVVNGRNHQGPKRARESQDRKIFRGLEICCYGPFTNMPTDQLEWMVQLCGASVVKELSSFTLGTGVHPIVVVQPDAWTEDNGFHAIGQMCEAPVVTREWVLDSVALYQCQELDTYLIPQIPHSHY
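Fluorescence polarization: 100 nM His-tagged BRCA1 BRCT with 100 nM TAMRA-labelled phospho-BACH1 decapeptide, phosphate buffer pH 7.3 with 150 mM NaCl, DTT, 0.01% Tween 20; 12 min RT. Binding inhibition seen as FP decrease.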
Hsp90 Hop PPI: changes Hsp90-Hop TPR2A binding signal, up or down; 71,000 compounds, 0.44% hits; Potency, µM (highest dose often 57 µM); AlphaScreen TPR2A-His6 binding biotin-Hsp90 C-terminal peptide; active means well fitted curve in either direction with a large enough effect; inconclusive means small, poorly fitted or top-dose-only effect, or another doubt
BRCT PPI green: inhibitors of human BRCA1 BRCT-phosphoprotein interaction (green fluorophore); P38398; BRCA1 BRCT-phosphopeptide binding, green fluorescence polarization; Potency, µM (top dose mostly 76.9 µM), hits mostly inhibitors; 75,000 compounds, 0.05% hits
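Fluorescence polarization: His-tagged BRCT (~35 kDa BRCA1 C-terminus, 250 nM) bound to 100 nM fluorescein-labeled phosphorylated 10-aa BACH1 peptide, pH 7.3 phosphate buffer with DTT and Tween 20. Compounds incubated 12 min at room temperature; inhibition read as lowered polarization.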
DNA Pol III inh: inhibitors of bacterial DNA polymerase III holoenzyme. reconstituted DNA polymerase III holoenzyme replication, biochemical. Potency, µM (top dose mostly 57.1 µM). 71,000 compounds, 0.25% hits
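Reconstituted *E. coli* holoenzyme (0.35 nM Pol III, 1 nM beta, 154 nM SSB, 2 nM primase) was preincubated with compound for 15 min at RT. Synthesis on 1.4 nM ssM13Gori ran 35 min, then was stopped with PicoGreen/EDTA and read as dsDNA fluorescence.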
A number is an active result; ! = not active in a repeat; [ ] = remark or other dose. Unless noted, the call rests on the fitted dose curve; in most records, active means well fitted curve in the direction sought with a large enough effect; inconclusive means small, poorly fitted or top-dose-only effect, or another doubt; inactive means no such curve, though single readings can be large; an effect the other way counts as inactive or inconclusive.

Screening CCC1(CC)NC(=O)N(CC(=O)Nc2sc3c(c2C(N)=O)CCC3)C1=O returned YjeE inh inactive, IMPase cell inh inactive, BRCT inh red inactive, Hsp90 Hop PPI inactive, BRCT PPI green inactive and DNA Pol III inh 20µM.
Screening CCCCNC(=O)c1ccc2nc(-c3ccco3)c(-c3ccco3)nc2c1 returned YjeE inh inconclusive, IMPase cell inh inactive, BRCT inh red inactive, Hsp90 Hop PPI inconclusive, BRCT PPI green inactive and DNA Pol III inh 15.8µM.
Screening CCN(CC)c1ccc2c(c1)CCCN2 returned YjeE inh inactive, IMPase cell inh inactive, BRCT inh red inactive, Hsp90 Hop PPI 15.8µM, BRCT PPI green inactive and DNA Pol III inh inactive.
For COc1ccc2nc(N=Nc3ccc(N(C)C)cc3)sc2c1 the results were IMPase cell inh inactive.
COc1ccc2nc(Nc3nc(CSc4nnnn4-c4ccccc4)cc(=O)[nH]3)nc(C)c2c1 was read as IMPase cell inh inactive.
CCSc1nnc(NC(=O)c2ccccn2)s1 was read as YjeE inh inactive, IMPase cell inh inactive, BRCT inh red inactive, Hsp90 Hop PPI 7.94µM, BRCT PPI green inactive and DNA Pol III inh inactive.
`CCOc1ccccc1C(=O)Oc1c(S(=O)(=O)c2ccc(C)cc2)c(C)nn1-c1ccccc1` gave IMPase cell inh inactive.
For COc1cccc2c1C(=O)c1c(O)c3c(c(O)c1C2=O)C[C@](O)(C(=O)CO)C[C@@H]3O[C@H]1C[C@H](N)[C@@H](O)[C@H](C)O1 the results were YjeE inh inactive, Hsp90 Hop PPI inactive[11 µM] and DNA Pol III inh inactive[11.4 µM].
CCCCCCC#Cc1cc(OC)c(OC)cc1C(N1CC(C)c2ccccc21)N1CC(C)c2ccccc21 (stereo not drawn) was read as BRCT inh red inactive[15.4 µM] and BRCT PPI green inactive[15.4 µM].
Screening O=C(Nc1nc(-c2ccccn2)cs1)c1ncc(Cl)c(Cl)c1Cl returned IMPase cell inh inactive.
C[C@@]12CCC(=O)C=C1CC[C@H]1[C@@H]2[C@@H](O)C[C@]2(C)[C@@H]1CC[C@@]2(O)C(=O)CO was read as YjeE inh inactive, BRCT inh red inactive[15.4 µM], Hsp90 Hop PPI inactive[11 µM], BRCT PPI green inactive[15.4 µM] and DNA Pol III inh inactive[11.4 µM].
Cc1ccc2c(C)nc(Nc3nc(CSc4nnnn4-c4ccccc4)cc(=O)[nH]3)nc2c1 was read as YjeE inh inactive, IMPase cell inh inactive, BRCT inh red inactive, Hsp90 Hop PPI inactive, BRCT PPI green inactive and DNA Pol III inh 12.6µM.
`COc1cccc2c1NC(C(=O)O)C1CC=CC21` (stereo not drawn) gave YjeE inh inconclusive, BRCT inh red inactive, Hsp90 Hop PPI inactive, BRCT PPI green inactive and DNA Pol III inh 25.1µM.
`O=C(c1cc2ncc(Br)cn2n1)N1CCN(C(=O)c2ccco2)CC1` gave YjeE inh inactive, IMPase cell inh inactive, BRCT inh red inactive, Hsp90 Hop PPI inactive, BRCT PPI green inactive and DNA Pol III inh 25.1µM.
Screening Cc1conc1NC(c1cccs1)c1ccc2cccnc2c1O (stereo not drawn) returned YjeE inh inactive, IMPase cell inh inactive, BRCT inh red inactive, Hsp90 Hop PPI 25.1µM, BRCT PPI green inactive and DNA Pol III inh inactive.
Cc1ccc2c(c1)C1C=CCC1C(C(=O)O)N2 (stereo not drawn) was read as YjeE inh inactive, BRCT inh red inconclusive, Hsp90 Hop PPI inconclusive, BRCT PPI green inactive and DNA Pol III inh inconclusive.
For CCOC(=O)OCC1OC(C#Cc2ccccc2)C=CC1OC(=O)OCC (stereo not drawn) the results were BRCT inh red inactive[15.4 µM] and BRCT PPI green inactive[15.4 µM].
Screening CC(C)OC(=O)c1c(NC(=O)c2cccs2)sc2c1CCCC2 returned YjeE inh inactive, IMPase cell inh inactive, BRCT inh red inactive, Hsp90 Hop PPI 25.1µM, BRCT PPI green inactive and DNA Pol III inh inactive.
For CN(C)c1ccc2nc3ccc(=[N+](C)C)cc-3sc2c1 the results were YjeE inh inactive, BRCT inh red inactive, Hsp90 Hop PPI inconclusive, BRCT PPI green inactive and DNA Pol III inh 31.6µM.
`COC1(OC)N=C(N)C2(C#N)C(c3ccccc3)NC(C)=CC12C#N` (stereo not drawn) gave IMPase cell inh inactive.
COc1ccc(-c2cc(C(=O)N/N=C/c3ccc(O)cc3)[nH]n2)cc1 was read as BRCT inh red inactive and BRCT PPI green inactive.
Screening CCN(CC)c1ccc(CN2CCCCCC2)cc1 returned IMPase cell inh inactive.
Screening CCC[C@@H]1O[C@@H]2C[C@@H]3[C@@H]4CCC5=CC(=O)C=C[C@@]5(C)[C@H]4[C@H](O)C[C@@]3(C)[C@@]2(C(=O)CO)O1 returned YjeE inh inactive, Hsp90 Hop PPI inactive and DNA Pol III inh inactive.
For O=C1c2c(O)ccc(O)c2C(=O)c2c(NCCNCCO)ccc(NCCNCCO)c21 the results were YjeE inh 79.4µM!, IMPase cell inh inconclusive, BRCT inh red inactive, Hsp90 Hop PPI 15.8µM!, BRCT PPI green inactive[3.08 µM] and DNA Pol III inh 1µM.
`N#C[C@@H](Cc1ccc(O)c(O)c1)C(=O)N1CCc2ccccc21` gave YjeE inh inactive, IMPase cell inh inactive, BRCT inh red inactive, Hsp90 Hop PPI 6.31µM, BRCT PPI green inactive and DNA Pol III inh inactive.
Screening c1ccc(-c2cccc(-c3ccccn3)n2)nc1 returned YjeE inh inactive, IMPase cell inh inactive, BRCT inh red inactive, Hsp90 Hop PPI 3.16µM, BRCT PPI green inactive and DNA Pol III inh inactive.
Screening O=C1C2C3C=CC(C3)C2C(=O)N1c1ncn[nH]1 (stereo not drawn) returned YjeE inh inactive, IMPase cell inh inactive, BRCT inh red inactive, Hsp90 Hop PPI inactive, BRCT PPI green inactive and DNA Pol III inh 12.6µM.
O=C(O)c1cccnc1C(=O)O was read as YjeE inh inactive, IMPase cell inh inactive, BRCT inh red inactive, Hsp90 Hop PPI 3.16µM, BRCT PPI green inactive and DNA Pol III inh inactive.
CC1CCCCN1Cc1nc2c(c(=O)n(C)c(=O)n2C)n1Cc1c(F)cccc1Cl (stereo not drawn) was read as YjeE inh 79.4µM, BRCT inh red inconclusive, Hsp90 Hop PPI inactive, BRCT PPI green 0.631µM and DNA Pol III inh inactive.
Screening COc1cccc2c1C(=O)c1c(O)c3c(c(O)c1C2=O)C[C@@](O)(C(C)=O)C[C@@H]3O[C@H]1C[C@H](N)[C@H](O)[C@H](C)O1 returned YjeE inh inactive, IMPase cell inh inactive, BRCT inh red 15.8µM, Hsp90 Hop PPI inconclusive, BRCT PPI green inactive and DNA Pol III inh 0.158µM.
`O=C(OCC(=O)N1CCCc2ccccc21)c1cncc(Br)c1` gave IMPase cell inh inactive.
O=S(=O)(NCCCCCCc1ccccc1)c1cccc2c(Cl)cccc12 was read as YjeE inh inactive, IMPase cell inh inactive, BRCT inh red inactive, Hsp90 Hop PPI 39.8µM, BRCT PPI green inactive and DNA Pol III inh inactive.
